# Coupling enz = coupling enzyme interference in Giardia aldolase counter-screen; coupling enzyme system counterscreen, AmpLite Red fluorescence; activity change, negative = inhibition, % at 58.2 µM, hits read low; actives 0.67% (n = 290,000); in the data active = activity change below about -30%
#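 Coupling enzymes only (glyceraldehyde-3-phosphate) + compound, at 57.5 uM final, 10 min RT; add substrate/coupling/AmpLite Red mix, 20 min RT; fluorescence ex 525/em 598 nm. Actives flag coupling-system interference.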
# Sfp PPTase inh = Sfp phosphopantetheinyl transferase inhibition. Q9F4F7. Biochemical Sfp PPTase activity, qHTS. Potency, µM, hits mostly inhibitors. actives 3.5% (n = 310,000). AID 1490;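 note: the enzyme is Sfp with the accession as filed and its product quenches rhodamine fluorescence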
#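 Buffer: 50 mM Hepes-Na pH 7.6, 10 mM MgCl2, 0.01% Nonidet P-40, 0.01% BSA. Enzyme 15 nM, pre-exposed to compound 15 min; substrates then added and fluorescence change tracked over 30 min.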
# Giardia kill = kills Giardia lamblia | Giardia lamblia trophozoite viability | activity change, % at 7.66 µM, hits read low | actives 0.15% (n = 340,000) | AID 540267; in the data active = activity change below about -80%; inconclusive = between about -30% and that limit;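 note: parasites exposed to compound for two days anaerobically before the ATP read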
#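 Media and compound were dispensed first, then trophozoites at 100 cells/well; plates sat 48 hrs at 37 deg C without oxygen before ATP luminescence reagent was added and read after 15-30 min at room temperature.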
# ELG1 DNA repair = blocks ELG1-dependent DNA repair in HEK293T cells. HEK293T ELG1-luciferase reporter, luminescence, 16 h; DNA damage induced by 5-fluorouridine. Potency, µM (titrated, usually from 46.1 µM), hits mostly inhibitors. actives 2.3% (n = 330,000). AID 504467; note: nearly all actives have a fitted effect of over 55% in size
#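 Luminescence from the luciferase reporter, measured 30 min after ONE-Glo reagent at room temperature, was the read-out. Beforehand, 2,000 cells per well were exposed for 16 hr at 37 °C to 5-fluorouridine together with compound or vehicle.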
# Numbers stand for hits; n = inactive; u = inconclusive; x = no result given. The list is not random: actives were taken first. Their share in the collection is about 5.5%. Unless noted, calls come from the whole dose curve; as a rule, active = well fitted curve in the direction sought with a large enough effect; inconclusive = small, poorly fitted or top-dose-only effect, or another doubt; inactive = no such curve, though single readings can be large; an effect the other way counts as inactive or inconclusive.
SMILES,Coupling enz,Sfp PPTase inh,Giardia kill,ELG1 DNA repair
Cc1ccc(/C=C2\SC(=S)N(/N=C/c3cc([N+](=O)[O-])ccc3O)C2=O)o1,n,25.1µM,n,n
CC(C)CN(CCCNC(=O)CN1C(=O)COc2ccc(S(=O)(=O)N3CCOCC3)cc21)CC(C)C,x,n,n,n
Cc1ccc(S(=O)(=O)NC(CC(C)C)C(=O)NCC(C)(C)N2CCOCC2)cc1 (stereo not given),x,x,n,n
CCN(CC)S(=O)(=O)c1cccc(-c2nnc(SCCCC(=O)c3ccc(F)cc3)o2)c1,n,n,n,16µM
CC(Sc1n[nH]c(N)n1)C(=O)NC1CCCCC1C (stereo not given),x,n,n,n
C/C(Cn1nnc([N+](=O)[O-])n1)=N\NC(=O)c1ccc(C)cc1,-37.8,n,n,u
O=C(NC1CCCCCCC1)c1ccccc1-c1ccccc1,-36,n,n,n
CNc1ccccc1C(C)(C)c1cc(-c2cccc(OC)c2)no1,n,n,n,1.5µM
O=C(CN1CCN(S(=O)(=O)N2CCOCC2)CC1)Nc1cc(Cl)cc(Cl)c1,n,n,n,n
Cc1cccc(COc2ccccc2C(=O)N(C)CC(=O)Nc2cccc(F)c2)c1,x,x,n,u
Cc1ccccc1NC(=S)N(Cc1ccco1)C(C)c1ccccn1 (stereo not given),n,79µM,n,n
CCC(C)c1ccccc1NC(=O)c1cc2cccc([N+](=O)[O-])c2[nH]1 (stereo not given),n,n,n,20.6µM
COc1ccc(C(=O)C(CCC(CNC(C)(C)C)C(=O)c2ccc(OC)cc2)CNC(C)(C)C)cc1 (stereo not given),n,n,n,8.2µM
O=C(CC1SC2=NCCN2C1=O)Nc1ccc(Br)cc1 (stereo not given),n,n,n,n
O=[N+]([O-])c1ccc(C2CC(c3ccccc3)=Nc3ccccc3S2)cc1 (stereo not given),n,10µM,n,n
Brc1ccc2ncnc(Nc3ccc(N4CCOCC4)cc3)c2c1,n,n,n,6.51µM
CC1CCCN(C(=O)CN2C(=O)NC(C)(c3ccc4ccccc4c3)C2=O)C1 (stereo not given),x,x,n,n
Nn1cc(Br)c(=O)[nH]c1=O,x,n,x,x
CC(C)(C)NC(=O)COC(=O)c1c2c(nc3ccccc13)CCC2,n,n,n,u
COc1ccc(/C=C/C=C2\N=C(SC)SC2=O)cc1,n,44.7µM,n,u
COCCCN1C(=O)/C(=C/c2ccc(CNS(=O)(=O)c3ccccc3)o2)C(C(=O)OC)=C1C,n,14µM,n,n
Fc1ccccc1-c1nc(NCc2ccco2)c2ccccc2n1,n,n,n,u
COc1ccccc1N1C(=O)c2ccccc2NC1c1ccncc1 (stereo not given),n,n,n,n
S=C(NC1CCCCC1)N1CCN(c2ncccn2)CC1,n,n,n,n
Cc1cccc(CNc2nc(-c3cccnc3)nc3ccccc23)c1,n,u,x,x
SMILES,Coupling enz,Sfp PPTase inh,Giardia kill,ELG1 DNA repair
N#Cc1ccc(C(=O)Nc2cc(S(=O)(=O)Nc3ccc(Cl)cc3)ccc2N2CCCCC2)cc1,n,22.4µM,n,u
Nn1c(-c2ccco2)n[nH]c1=S,n,56.2µM,n,n
Cc1cc(C)n2nc(SCC(=O)NC3CCCC(C)C3C)nc2n1 (stereo not given),n,n,n,n
Nn1cnnc1N/N=C/c1ccc(Cl)cc1Cl,n,56µM,n,n
O=C(c1cccc(S(=O)(=O)N2CCCC2)c1)N1CCOCC1,x,x,n,n
CCCOC(=O)C1=C(C)N(C)C(=O)NC1c1cc2c(cc1[N+](=O)[O-])OCO2 (stereo not given),n,14µM,n,n
COc1cc(/C=C2\SC(=S)N(NS(=O)(=O)c3ccccc3)C2=O)cc(OC)c1OC,n,79µM,n,n
Cc1ccnc(SCCn2c(N3CCN(Cc4ccccc4)CC3)nc3c2c(=O)[nH]c(=O)n3C)n1,n,n,n,9.2µM
CC(C)Cc1nc2oc3c(Cl)ncnc3c2c2c1CCCC2,n,n,n,n
COc1cccc(CNC(=O)CN2C(=O)COc3ccc(S(=O)(=O)N4CCOCC4)cc32)c1,x,n,n,n
O=C(c1cccc(Cl)c1)N1CCC(=O)N(C(CO)Cc2ccccc2)CC1 (stereo not given),x,x,n,x
CC(C)NC(=O)N(C)C[C@H]1Oc2c(NC(=O)Nc3ccccc3)cccc2C(=O)N([C@H](C)CO)C[C@@H]1C,x,x,n,n
CSCC[C@H](NC(=O)c1cccc(S(=O)(=O)N2CCCCC2)c1)c1nc2ccccc2[nH]1,x,x,n,u
NC(=O)CN1C(=O)NC2(CCOc3ccccc32)C1=O (stereo not given),n,n,n,n
Cc1cccc(CN2CCN(CC(=O)O)C2=O)c1,n,89.1µM,n,u
CC(C)=CCc1c(O)cc2c(c1O)C(=O)CC(c1ccccc1)O2 (stereo not given),x,x,n,x
C=CCn1c(SCC(C)=O)nc2scc(-c3ccco3)c2c1=O,n,7.1µM,n,n
O=C(NN=Cc1cccc([N+](=O)[O-])c1)c1cccc2ccccc12,x,x,n,x
OC(COC(c1ccc(F)cc1)c1ccc(F)cc1)CN1CCCC1 (stereo not given),n,79.4µM,n,u
O=C(Nc1ccncc1)c1cncc(Br)c1,n,n,n,u
CCCNC(=O)c1ccccc1NS(=O)(=O)c1ccc(OC)c(OC)c1,n,n,n,n
NC(=O)CC[C@H](NC(=O)c1ccc(F)cc1)C(=O)OCC(=O)NCc1ccc2c(c1)OCO2,x,x,n,n
Cc1onc(-c2c(Cl)cccc2Cl)c1C(=O)NCCc1ccncc1,x,n,n,n
Clc1ccc(C2=Nn3c(Cn4nnc5ccccc54)nnc3SC2)cc1,n,32µM,n,n
COc1ccc(C(=O)Oc2ccc(C(c3c(C)[nH][nH]c3=O)c3c(C)[nH][nH]c3=O)cc2OC)cc1,x,x,n,x
SMILES,Coupling enz,Sfp PPTase inh,Giardia kill,ELG1 DNA repair
O=S(=O)(Cc1nnnn1-c1ccccc1)c1ccc(F)cc1,x,n,n,n
CCCCc1ccc(NC(=O)Nc2cc(C)nn2C)cc1,n,n,n,4.1µM
Nn1c(C2CCC2)nc2cc(Cl)ccc2c1=O,n,n,n,n
O=C1NN(c2ccc(Cl)cc2)C(=O)/C1=C\c1ccc(-c2cccc(C(=O)O)c2)o1,n,n,n,u
COc1ccc(C=O)cc1CSc1ncccc1C(=O)O,n,n,n,n
Cc1cc(C(=O)COc2cccnc2[N+](=O)[O-])c(C)n1-c1ccccc1,n,n,-89,u
COc1ccc(CCN2C(=O)c3ccccc3NC2c2cc(Cl)c(O)c(OC)c2)cc1 (stereo not given),n,n,n,7.3µM
